From PubChem BioAssay AID504803 (The Scripps Research Institute Molecular Screening Center, 2011)
The whole screen tested about 340,000 compounds, of which about 1,700 (0.5%) were called active. No stated cut-off is given here; in the data, active means inhibition above about 36%; inactive means the rest. This excerpt belongs to a sample that is enriched for actives.

Target: Serine protease HTRA1 (Homo sapiens) (UniProt Q92743)
Test: inhibition of human HTRA1 peptidase – biochemical, fluorescence polarization, HTS, primary screen (AID 504803);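 further: 0% = enzyme with DMSO and 100% = wells lacking enzyme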
Settings: recombinant HTRA1, FP-rhodamine activity-based probe, at 5.96 µM, stronger effect = higher value

Serine protease HTRA1 (Homo sapiens), sequence (Q92743 whole entry, looked up): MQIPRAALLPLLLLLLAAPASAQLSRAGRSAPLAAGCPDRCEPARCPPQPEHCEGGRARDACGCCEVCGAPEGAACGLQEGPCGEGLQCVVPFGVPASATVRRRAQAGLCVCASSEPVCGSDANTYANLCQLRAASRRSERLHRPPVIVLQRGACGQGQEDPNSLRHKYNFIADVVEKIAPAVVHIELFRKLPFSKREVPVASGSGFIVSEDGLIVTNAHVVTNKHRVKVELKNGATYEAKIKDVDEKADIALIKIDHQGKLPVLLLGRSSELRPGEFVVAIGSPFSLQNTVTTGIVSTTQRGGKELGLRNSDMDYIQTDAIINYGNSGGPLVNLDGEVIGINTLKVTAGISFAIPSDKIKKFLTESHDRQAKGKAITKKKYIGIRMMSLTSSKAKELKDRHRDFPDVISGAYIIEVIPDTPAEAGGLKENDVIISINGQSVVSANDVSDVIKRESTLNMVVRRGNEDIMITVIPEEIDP

Compound	inhibition
c1ccc2[nH]c(-c3nc4ccccc4[nH]3)nc2c1	80.8% (active)
O=C(NN=Cc1ccccc1O)NN=Cc1ccccc1O	25.9% (inactive)
CC(C)c1ccc(C=NNc2ccc([N+](=O)[O-])cn2)cc1	-18.3% (inactive)
Oc1ccc(-c2nc3ccccc3nc2-c2ccc(O)cc2O)c(O)c1	-7.06% (inactive)
COc1ccc2c(c1)CCCO[C@]21O[C@H](CCO)C[C@H](O)[C@H]1O	-2.62% (inactive)
N#C/C(=C\c1ccc(O)c(O)c1)C(=O)NCc1ccccc1	59.1% (active)
CC(C)CNC(=O)C(=O)Nc1ccc(N(C)C)cc1	7.37% (inactive)
NC(=O)NC(=O)C(OC(=O)CCNS(=O)(=O)c1ccccc1)c1ccccc1 (configuration not stated)	36.7% (active)
Cc1ccc(C(=O)NC(C)C(c2cccs2)N2CCOCC2)cc1C (configuration not stated)	1.64% (inactive)
O=C(Nc1sc2c(c1-c1nc3ccccc3[nH]1)CCCC2)C1CC1	3.75% (inactive)
O=[N+]([O-])c1ccc(C(S(=O)(=O)Cc2ccccc2)S(=O)(=O)Cc2ccccc2)cc1	-1.31% (inactive)
CCCCN1C(=O)C(CC(=O)NCc2cccs2)CC(C(=O)N2CCOCC2)=C1C (configuration not stated)	1.73% (inactive)
Nc1cccc(OCCCCCOc2cccc(N)c2)c1	3.94% (inactive)
Cc1noc(C)c1NC(=O)N(C)C[C@@H]1Oc2cc(Br)ccc2S(=O)(=O)N([C@@H](C)CO)C[C@H]1C	0.21% (inactive)
COc1ccc(N2CCN(C3CC(=O)N(c4ccc5c(c4)OCCO5)C3=O)CC2)cc1 (configuration not stated)	4.17% (inactive)
Cc1cc(-c2csc(N)n2)c(C)n1Cc1ccccc1	37.6% (active)
Nc1cc(=O)c2[nH]cnc2[nH]1	-44.6% (inactive)
COc1ncnc2c1ncn2CCCNCCN1CCOCC1	0.71% (inactive)
O=C(O)C1=C(C(=O)O)C2CCC1C2	9.01% (inactive)
CC1CCCN(CC(O)COCc2ccccc2)C1 (configuration not stated)	1.82% (inactive)
C[C@H](CO)N1C[C@H](C)[C@H](CN(C)C(=O)Nc2ccc3c(c2)OCO3)Oc2ncc(Br)cc2C1=O	-0.29% (inactive)
C[C@@H]1CN([C@@H](C)CO)C(=O)c2cc(Br)cnc2O[C@H]1CN(C)Cc1ccc(-c2ccccc2)cc1	-13.1% (inactive)

Compound	inhibition
O=C(NCc1nnnn1-c1ccc(Cl)cc1)c1ccc([N+](=O)[O-])o1	2.97% (inactive)
Cc1ccc(NC(=O)COc2ccc(/C=N\NC(=O)c3cccnc3)cc2)cc1C	-7.41% (inactive)
CCOC(=O)C(=Cc1ccccc1)C(=O)c1ccccc1	-10% (inactive)
C[C@@H]1CN([C@H](C)CO)C(=O)CCCn2nncc2CO[C@@H]1CN(C)C(=O)OCc1ccccc1	-3.03% (inactive)
N#CC1(Nc2ccc3c4c(cccc24)CC3)CCCCC1	33.2% (inactive)
CCOC(=O)c1c(NC(=O)COC(=O)c2ccc(S(=O)(=O)C(F)F)cc2)sc(C(=O)N(C)C)c1C	-16.1% (inactive)
O=C(CN1CCN(S(=O)(=O)c2cc(Cl)ccc2Cl)CC1)c1ccc(O)c(O)c1	39.9% (active)
CCOC(=O)Cc1ncccc1C(=O)Nc1ccc(OC(F)(F)F)cc1	-0.74% (inactive)
Cc1cc(C(=O)OCC(=O)N2c3ccccc3NC(=O)C2(C)C)c(C)n1-c1ccccc1	-25.2% (inactive)
COc1ccc(Cl)cc1S(=O)(=O)N1CCN(CC(=O)C(C)(C)C)CC1	4.3% (inactive)
CCOc1ccc(CCNC(=O)COC(=O)c2ccc(C)c(S(=O)(=O)N3CCOCC3)c2)cc1OCC	-2.04% (inactive)
C#Cc1cc(N2CCN(C(=O)c3ccoc3)CC2)n2nc(-c3cccc(Cl)c3)cc2n1	-68.2% (inactive)
Cc1c(NC(=O)COC(=O)/C=C/c2cccc(F)c2)c(=O)n(-c2ccccc2)n1C	-0.4% (inactive)
Nc1cc(C(=O)N2CCN(c3ccccc3Cl)CC2)ccc1N1CC2CC(C1)c1cccc(=O)n1C2 (configuration not stated)	2.36% (inactive)
C[C@H]1CN([C@@H](C)CO)C(=O)CCCn2cc(nn2)CO[C@@H]1CN(C)S(=O)(=O)c1ccc(-n2cccn2)cc1	-3.1% (inactive)
Clc1ccc(C2=CSC3=Nc4cccc5cccc(c45)N23)cc1	44.2% (active)
O=NN(CCCl)C(=O)NCCc1cccc[n+]1[O-]	1.62% (inactive)
COc1c(O)cc2oc(-c3ccc(O)c(O)c3)cc(=O)c2c1O	25.7% (inactive)
CC(=O)N/N=C(\C)c1ccc(Br)cc1Br	2.26% (inactive)
CC(CC(=O)N1CCN(c2ccccc2)CC1)c1ccccc1 (configuration not stated)	-0.5% (inactive)
CC(C)/C=N/NC(=O)c1cc(Br)ccc1O	6.13% (inactive)
COc1ccc(NC(=O)COC(=O)C2COc3ccccc3O2)cc1 (configuration not stated)	-2.75% (inactive)

Compound	inhibition
Cc1ccc(NC(=O)CCNC(=O)c2ccc([N+](=O)[O-])cc2)cc1S(=O)(=O)N1CCOCC1	3.34% (inactive)
O=C(NN=Cc1ccc2c(c1)CCC2)c1ccccc1O	-0.46% (inactive)
c1ccc(Cn2nnc3c(NCC4CC4)ncnc32)cc1	-4.95% (inactive)
CC1CCCC(C)N1C(=O)COC(=O)c1ccccc1C(=O)c1ccccc1 (configuration not stated)	0.04% (inactive)
CC1(C)CC(=O)C=C(c2ccccc2CO)C1=O	-3.27% (inactive)
CCc1nnc(SCc2cccc(F)c2)nc1CC	-3.55% (inactive)
CC1=C(C(=O)N2CCOCC2)CC(CC(=O)NCc2ccco2)C(=O)N1Cc1ccc(F)cc1 (configuration not stated)	4.18% (inactive)
O=C(N/N=C/c1sc(N2CCCCC2)nc1-c1cccs1)c1cccnc1	40.5% (active)
COc1cccc2sc(NNC(=O)c3nc4ccccc4s3)nc12	39.4% (active)
Cc1[nH]c2ccccc2c1C(=O)C(=O)NCc1nnnn1-c1cccc(F)c1	7.28% (inactive)
CCOC(=O)NNc1cc(C(F)(F)F)ccn1	-0.2% (inactive)
COc1ccc(NC(=O)c2cc(=O)[nH]c3ccccc23)cc1S(=O)(=O)N1CCOCC1	-7.81% (inactive)
CC(=O)N1CCN(c2ccc(NCc3ccc(C(C)C)cc3)cc2)CC1	59.2% (active)
CCOc1cc(/C=N/NC(=O)c2ccncc2)cc(Br)c1O	3.19% (inactive)
Fc1ccccc1N=C1Nc2cccc3cccc1c23	-6.03% (inactive)
C[C@@H]1CN([C@H](C)CO)C(=O)CCCn2cc(nn2)CO[C@H]1CN(C)S(=O)(=O)c1ccc(Oc2ccccc2)nc1	5.67% (inactive)
Cc1cccc(N2CCN(c3ccc(NC(=O)/C=C\C(=O)O)cc3)CC2)c1	52% (active)
CC(=O)Nc1ccc(NS(=O)(=O)c2ccc3c(c2)NC(=O)CC(=O)N3)cc1	6.8% (inactive)
O=C(Nc1ccc(OC(F)(F)F)cc1)c1ccc2c(c1)no[n+]2[O-]	42.3% (active)
CC(OC(=O)c1cccnc1Cl)C(=O)NC1CCCCC1 (configuration not stated)	2.76% (inactive)
O=C(OCc1ccccc1)N1CCC2CC1c1cc(N3CCN(S(=O)(=O)c4cc(Cl)cc(Cl)c4)CC3)ccc12 (configuration not stated)	-4.06% (inactive)
C[C@@H]1CN([C@H](C)CO)C(=O)CCCn2nncc2CO[C@@H]1CN(C)S(=O)(=O)c1cccc(C#N)c1	4.09% (inactive)

Compound	inhibition
Cc1cc(C(=O)COC(=O)C2CC2)c(C)n1-c1ccc(F)cc1	4.47% (inactive)
Cc1ccc([C@H]2N[C@]3(CCCN(CC4CCCCC4)C3=O)[C@H]3C(=O)N(Cc4ccccc4)C(=O)[C@@H]23)cc1	-16.8% (inactive)
COc1ccc(CN2C(=O)C(CC(=O)NC3CCCCC3)CC(C(=O)N3CCOCC3)=C2C)cc1 (configuration not stated)	9.07% (inactive)
C[C@H]1CN([C@@H](C)CO)S(=O)(=O)c2ccc(-c3cccc(F)c3)cc2O[C@@H]1CN(C)C	0.65% (inactive)
O=C1NC(Cc2ccccc2)c2nc3ccc(Br)cc3c(=O)n2-c2cc3ccccc3cc21 (configuration not stated)	-54.3% (inactive)
COc1ccc(-c2cc(C(=O)N/N=C/c3cccnc3)c3ccccc3n2)c(OC)c1	-18% (inactive)
COc1ccc(NS(=O)(=O)c2cc(NC(=O)CC(=O)c3ccc([N+](=O)[O-])cc3)ccc2C)cc1	45.4% (active)
CC(OC(=O)c1ccc(NC(=O)CC#N)cc1)C(=O)Nc1ccc(S(=O)(=O)N2CCCC2)cc1 (configuration not stated)	-20% (inactive)
COc1cc(C(=O)OCCCN2CCOCC2)cc(OC)c1OC	-2.46% (inactive)
CCN(CC)CCN(C(=O)c1ccc2c(c1)CCCC2)c1nc2c(OC)cccc2s1	-19.6% (inactive)
C[C@@H]1CN([C@@H](C)CO)C(=O)c2cc(Br)cnc2O[C@@H]1CN(C)C(=O)C1CCCCC1	2.18% (inactive)
Oc1ccc(N=Cc2sc3ccccc3c2Cl)cc1	65.8% (active)
C[C@H]1CN([C@@H](C)CO)C(=O)CCCn2cc(nn2)CO[C@@H]1CN(C)S(=O)(=O)c1ccc(-c2ccccc2)cc1	-3.19% (inactive)
C[C@H](CO)N1C[C@H](C)[C@@H](CN(C)C(=O)c2cccc(F)c2)Oc2cc(-c3cncnc3)ccc2S1(=O)=O	2.58% (inactive)
Cn1c(SCC(=O)N/N=C/c2ccc(O)c(O)c2)nc2ccccc21	41.2% (active)
O=C(CN1CCN(Cc2ccccc2)CC1)NC(c1ccccc1)c1ccccc1	-2.99% (inactive)
N#Cc1ccc(OCC(=O)Nc2nc(-c3ccccn3)cs2)cc1	19.1% (inactive)
O=C(NCCc1cccc(F)c1)C1CC(O)CN1C(=O)Nc1ccccc1 (configuration not stated)	0.16% (inactive)
COc1ccc(-c2ccc(CN3C(CC(C)C)C(=O)N(Cc4cn(CC5CCCCC5)nn4)CCS3(=O)=O)cc2)cc1 (configuration not stated)	-45.1% (inactive)
CC(C)n1cnc2c(NCc3ccccc3)cc(OCC3CCN(C)CC3)cc21	40.1% (active)
CC1(c2cccc(N)c2)OCCO1	4.7% (inactive)
